CBX7 AlphaScr: CBX7 chromodomain binding inhibitors, primary screen, biochemical, AlphaScreen. 66,000 compounds, 1.1% hits. normalised signal (fraction of DMSO) (test concentration not listed). AlphaScreen His6-CBX7 / biotin-H3K27me3 peptide binding; stronger effect = lower value. Chromobox protein homolog 7 (Homo sapiens), O95931; in the data active = normalised signal below about 0.5
Target sequence (O95931 whole entry, looked up): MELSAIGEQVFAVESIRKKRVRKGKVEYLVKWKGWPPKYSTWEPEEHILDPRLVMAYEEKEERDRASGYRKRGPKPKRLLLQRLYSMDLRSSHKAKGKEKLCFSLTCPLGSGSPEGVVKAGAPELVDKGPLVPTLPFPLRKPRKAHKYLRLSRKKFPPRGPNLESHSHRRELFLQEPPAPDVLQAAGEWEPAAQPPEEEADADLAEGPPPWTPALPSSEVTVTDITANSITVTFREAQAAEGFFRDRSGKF
An asterisk follows results filed as active. The entries come from a sample that favours hits as a whole.

Results for COc1ccc2[nH]c(C)c(CCNCc3cccc(F)c3)c2c1 ?
CBX7 AlphaScr: 0.51

How did CC(=O)c1ccc(C(=O)Nc2ccc(Br)cc2C(=O)c2ccccc2)cc1 do in these assays?
CBX7 AlphaScr: 0.99

How did COc1ccc(OC)c(CNCCc2c(C)[nH]c3ccc(OC)cc23)c1 do in these assays?
CBX7 AlphaScr: 0.71

Results for COc1ccc2[nH]c(C)c(CCNCc3ncc[nH]3)c2c1 ?
CBX7 AlphaScr: 0.18*

Results for COc1ccc2[nH]c(C)c(CCNCC(C)(C)C)c2c1 ?
CBX7 AlphaScr: 1.1

How did CN(C)c1ccc(C2SCC(=O)Nc3c2c(-c2ccccc2)nn3-c2ccccc2)cc1 (stereo unspecified) do in these assays?
CBX7 AlphaScr: 0.42*

Results for CCOc1ccccc1CN(CCc1ccc2c(c1)OCO2)Cc1ccccc1OC ?
CBX7 AlphaScr: 0.95

Results for COc1ccc(CNCCc2c(C)[nH]c3ccc(OC)cc23)c(F)c1 ?
CBX7 AlphaScr: 0.62

How did Cc1cccc(NC(=O)CN2C(=O)CN=C(c3ccccc3F)c3cc(Cl)ccc32)c1C do in these assays?
CBX7 AlphaScr: 0.74

Results for COc1ccc2[nH]c(C)c(CCNCc3cccc(C(F)(F)F)c3)c2c1 ?
CBX7 AlphaScr: 0.2*

How did CC1N=C(c2ccccc2)c2cc(Cl)ccc2N(CC(=O)Nc2ccc(N(C)C)cc2)C1=O (stereo unspecified) do in these assays?
CBX7 AlphaScr: 0.52

What do the screens show for `COc1ccc(-n2nnnc2C2(NCCc3c(C)[nH]c4c(Cl)ccc(Cl)c34)CCCCC2)cc1`?
CBX7 AlphaScr: 0.74

What do the screens show for `NC(=O)C1CCN(CC(=O)Nc2ccc(Cl)cc2C(=O)c2ccccc2)CC1`?
CBX7 AlphaScr: 0.96

How did COc1ccc(NC(=O)CN2C(=O)CN=C(c3ccccc3)c3cc(Cl)ccc32)cc1OC do in these assays?
CBX7 AlphaScr: 1

Results for Cc1ccc(C)c(CN2C(=O)CN=C(c3ccccc3)c3ccccc32)c1 ?
CBX7 AlphaScr: 0.96

Results for CCCCc1ncc(CNCCc2c(C)[nH]c3ccc(OC)cc23)[nH]1 ?
CBX7 AlphaScr: 0.99

How did CCC(=O)N1c2ccc(C)cc2[C@@H]2CN(C)CC[C@@H]21 do in these assays?
CBX7 AlphaScr: 0.96

What do the screens show for `CCCCOc1ccc(C2SCC(=O)Nc3c2c(=O)[nH]n3C(C)CC)cc1` (stereo unspecified)?
CBX7 AlphaScr: 1.1

Results for COc1ccc(CCNCc2ccccn2)cc1OC ?
CBX7 AlphaScr: 0.27*

What do the screens show for `COc1cc(C2NCc3ccccc3-n3cccc32)ccc1F` (stereo unspecified)?
CBX7 AlphaScr: 0.81

Screening results (PubChem)
